About 17,000 (5.5%) of roughly 310,000 compounds were called active. Roughly 11% stayed inconclusive and do not appear here. The entries come from a sample that favours actives as a whole. Where a call stands in place of a potency, no number is given. A number with no mark means an inactive call. Calls come from the whole dose curve; as a rule, active = well fitted inhibition curve with a large enough effect; inconclusive = small, poorly fitted or top-dose-only effect, or effect the other way; inactive = no such curve, though single readings can be large or run the other way.
What follows are compounds tested against Nuclear receptor ROR-gamma (Mus musculus) (UniProt P51450) (assay: qHTS for inhibitors of ROR gamma transcriptional activity). Conditions: Drosophila S2 Gal4-RORgamma UAS-luciferase reporter, 20 h; series mostly up to 53.6 µM.
Sequence of Nuclear receptor ROR-gamma (Mus musculus) (P51450 whole entry, looked up, the tested form may be a part): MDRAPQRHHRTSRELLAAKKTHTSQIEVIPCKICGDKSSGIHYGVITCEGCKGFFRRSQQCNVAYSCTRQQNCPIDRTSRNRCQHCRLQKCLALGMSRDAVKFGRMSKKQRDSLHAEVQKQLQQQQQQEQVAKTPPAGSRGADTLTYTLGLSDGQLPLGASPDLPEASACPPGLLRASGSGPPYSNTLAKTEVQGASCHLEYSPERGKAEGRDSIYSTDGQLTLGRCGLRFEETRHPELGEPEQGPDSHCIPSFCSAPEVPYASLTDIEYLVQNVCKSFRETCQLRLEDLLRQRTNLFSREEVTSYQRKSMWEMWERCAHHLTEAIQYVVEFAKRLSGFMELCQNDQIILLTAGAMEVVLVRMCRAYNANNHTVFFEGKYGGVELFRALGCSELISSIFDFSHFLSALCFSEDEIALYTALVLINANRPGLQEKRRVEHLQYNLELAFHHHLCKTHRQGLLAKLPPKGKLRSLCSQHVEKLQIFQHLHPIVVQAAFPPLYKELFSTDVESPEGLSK
Procedure, shortened: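 Stable Schneider cell line, Gal4 DNA-binding domain fused to ROR gamma, UAS-luciferase. Cmpd 1 hr RT → CuSO4 700 uM final → 20 hr RT → luciferase reagent 10 min → luminescence.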
Note: nearly all actives have a fitted effect of over 60% in size.
Potency is the fitted concentration of half-maximal effect.

SMILES	Potency	activity change, negative = inhibition
O=C(Cn1c(=O)sc2ccccc21)Nc1nc2c(s1)CCCC2	inactive	
Cc1cccc(C)c1NC(=O)CS(=O)CC(=O)N1CCN(c2ccccc2)CC1 (stereo unspecified)	inactive	
O=C(Nc1cccc(C(F)(F)F)c1)c1cc(Br)cc(Br)c1O	5.01 µM (active)	
COc1ccccc1C(=O)NNC(=O)c1ccc(NC(=O)c2ccccc2)cc1	inactive	
CCCCCC(O)(CCN1CCCCC1)c1ccccc1 (stereo unspecified)	inactive	
O=C1/C(=C/c2ccc3c(c2)OCO3)Oc2cc(OCC(=O)N3CC(O)C[C@H]3C(=O)O)ccc21 (stereo partly specified)	inactive	
COc1ccc(Cn2c(=S)[nH]c3cc(C(=O)N4CCCCC4)ccc3c2=O)cc1	8.91 µM (active)	
Cc1cc(C)n(-c2ccc(NC(=O)C3CCCCN3C(=O)c3cccs3)cc2)n1 (stereo unspecified)	inactive	
Cc1ccc(SCc2c(C(=O)N/N=C/C3CC=CCC3)nnn2-c2nonc2N)cc1 (stereo unspecified)	inactive	
O=C1/C(=C\c2ccsc2)NC(=S)N1c1ccccc1	7.08 µM (active)	
CC(=O)c1ccc(OC(=O)N2CCOCC2)cc1		-0.265% [at 1.91 µM]
Cn1c(=O)c(=O)n(C)c2cc(S(=O)(=O)CCC(=O)N3CCCCC3)ccc21	inactive	
N#Cc1ccc(CSc2ncccn2)cc1		-36.2% [at 1.91 µM]
Cc1cc(F)ccc1N1CCC(N2CCN(C)C(CCO)C2)CC1 (stereo unspecified)	inactive	
CCOc1nc(NCCN2CCOCC2)nc(Nc2ccc(C)cc2)n1	inactive	
COc1ccc(-c2oc3ncnc(NCCCO)c3c2-c2ccc(OC)cc2)cc1	inactive	
Cc1ccc2c(c1)N(CC(=O)N1CCCC(C)C1)C(=O)CO2 (stereo unspecified)	inactive	
COc1ccc(NC(=O)C2CCN(S(=O)(=O)c3ccc4[nH]c(=O)oc4c3)CC2)c(OC)c1	inactive	
CN(C(=O)CCNC(=O)Cn1ccc2ccccc2c1=O)c1ccc(Br)cc1	inactive	
S=c1[nH]nc(-c2ccncc2)n1/N=C/c1ccccc1Cl	inactive	
COc1cc(SC)ccc1C(=O)N(Cc1ccccc1)c1ccccc1	inactive	
O=C(Nc1cccc([N+](=O)[O-])c1)N1CCc2ccccc2C1	inactive	
O=C(Cc1ccccc1)N1CCN(S(=O)(=O)c2ccc([N+](=O)[O-])cc2)CC1	inactive	

SMILES	Potency	activity change, negative = inhibition
COc1ccc(CCn2c(-c3ccco3)nc3nc4ccccc4nc32)cc1OC		-7.43% [at 10 µM]
Cc1ccc(C(=O)Oc2ccc(C(=S)N3CCOCC3)cc2)cc1	inactive	
O=C(c1cccc([N+](=O)[O-])c1)N1CCN(Cc2ccccc2)CC1	inactive	
CCOC(=O)CNC(=O)/C(=C\c1ccc(F)cc1)NC(=O)c1ccccc1	inactive	
COc1cccc(NC(=S)N(Cc2ccc(C)cc2)Cc2ccccn2)c1	inactive	
COc1ccc(-c2cc(=O)oc3cc(OC(C)C(=O)Nc4ccc(CN5CCOCC5)cc4)ccc23)cc1 (stereo unspecified)	inactive	
O=C(CCCCCn1c(=S)[nH]c2cc3c(cc2c1=O)OCO3)N1CCN(c2ccc(F)cc2)CC1	4.47 µM (active)	
Cc1ccc(C(=O)NCC(=O)OCc2nnc(-c3ccccc3)o2)cc1	inactive	
O=C(COc1ccc(Cl)cc1)NCCS(=O)(=O)N1CCN(c2ccc(F)cc2)CC1	inactive	
Cc1ccccc1C(=O)NC(=S)Nc1ccc(N2CCN(C(=O)c3ccccc3)CC2)cc1	22.4 µM (active)	
CC(=O)Nc1ccc(S(=O)(=O)N(C)CC(=O)NCCC2=CCCCC2)cc1	inactive	
Cc1ccn2c(c1)nc(=O)c1cc(S(=O)(=O)N3CCC(C)CC3)ccc12	inactive	
CCNC(=O)N1c2ccccc2Sc2ccccc21	inactive	
COc1cc(C(=O)OCC(=O)NC(C)CCc2ccccc2)cc(OC)c1OC (stereo unspecified)	inactive	
C/C(=N\N(C)C)c1ccc(OCCOc2ccc([N+](=O)[O-])cc2)cc1	inactive	
CC(=O)N1CCc2cc(S(=O)(=O)NC3CCCCC3)ccc21	inactive	
COc1cc(OC)c(C(=O)NC2CCCCCC2)cc1OC	inactive	
CC1CCN(C(=S)c2ccc(-c3ccc(Cl)cc3Cl)o2)CC1	15.8 µM (active)	
COc1cc(C(=O)N[C@@H](C)C(=O)NCc2ccco2)cc(OC)c1OC	inactive	
CCOc1cc(NC(=S)NCc2ccco2)c(OCC)cc1NC(=O)c1ccco1	1.12 µM (active)	
Cc1ccc2c(c1)N(C(=O)CCC(=O)NCc1cccnc1)CCO2	inactive	
COc1cccc(NC(=S)N(CCc2c(C)[nH]c3ccccc23)Cc2ccco2)c1	11.2 µM (active)	
CSc1nc(C)cc(SC(C(C)=O)C(=O)Nc2ccccc2)n1 (stereo unspecified)	8.91 µM (active)	

SMILES	Potency	activity change, negative = inhibition
COc1ccc(N(Cc2cc3ccc(C)cc3[nH]c2=O)S(=O)(=O)c2ccccc2)cc1	inactive	
Cc1cccc(C(=O)NCCCN2CCCC2=O)c1	inactive	
COc1cccc(CNC(=O)c2n[nH]c3ccccc23)c1	inactive	
O=C(c1noc2c1CCCC2)N1CCc2ccccc2C1	inactive	
Cc1cc(C(=O)N/N=C/c2ccc(N3CCOCC3)cc2)c(C)o1	inactive	
O=C(CSc1n[nH]c(-c2cccnc2)n1)Nc1ccc(Cl)cc1	inactive	
CC(C)CC(=O)NC(=S)NCc1ccccc1	5.01 µM (active)	
Cc1cccc(S(=O)(=O)N2CN(CC3CCCO3)c3nc4ccccc4nc32)c1 (stereo unspecified)	inactive	
CC(NC(=O)c1ccco1)C(=O)Nc1nc(-c2ccccn2)cs1 (stereo unspecified)	11.2 µM (active)	
COc1ccc(NC(=O)CN2C(=O)CSc3ccc(S(=O)(=O)N4CCC(C)CC4)cc32)cc1	inactive	
Brc1ccc(-c2csc(N/N=C/c3cccnc3)n2)cc1	inactive	
Cc1ccc(NC(=O)NNC(=O)c2sccc2-n2cccc2)cc1	inactive	
COc1ccc(-c2cc(C(=O)NCCCN3CCOCC3)no2)cc1	inactive	
O=C(Nn1cc(C(=O)N2CCN(c3ccccc3F)CC2)c2ccccc2c1=O)c1cnccn1	14.1 µM (active)	
Cc1noc(C)c1C(=O)NCCc1ccc(S(N)(=O)=O)cc1	inactive	
COC(=O)[C@@H]1CCCN1C(=O)c1cc(COc2cccc3cccnc23)on1	inactive	
COc1cc(NC(=O)CCS(=O)(=O)c2ccc3c(c2)oc(=O)n3C)cc(OC)c1	inactive	
COc1cccc(/C=C2/SC(=S)N(CC(=O)NC3C=CS(=O)(=O)C3)C2=O)c1 (stereo unspecified)	inactive	
CSCCC(NS(=O)(=O)c1ccccc1F)C(=O)N1CC=C(c2ccccc2)CC1 (stereo unspecified)	inactive	
COC(=O)c1ccc(NC(=O)CSc2nnc(C3CC3)n2C)cc1	inactive	
Nc1nonc1-n1nnc(C(=O)N/N=C/C2CCCCC2)c1-c1ccccc1	inactive	
C=CCn1c(=O)c(C(=O)Nc2ncccc2O)c(O)c2ccccc21	inactive	
FC(F)(F)c1ccc(-n2cn[nH]c2=S)cc1	10 µM (active)	

SMILES	Potency	activity change, negative = inhibition
O=C1CN(C(=O)c2ccccc2F)C(c2ccc(F)cc2)c2cc(F)ccc2N1 (stereo unspecified)	inactive	
COCCNC(=O)CSc1nc2sccc2c(=O)n1-c1ccccc1	inactive	
O=C(Cn1nnc(-c2ccccc2)n1)N/N=C/c1ccc(-c2ccc(Cl)cc2)o1	7.08 µM (active)	
Cc1cc(-c2n[nH]c(=S)n2/N=C/c2ccco2)n[nH]1	inactive	
O=C(Nc1nc2ccccc2s1)c1ccc2c(c1)OCO2	7.94 µM (active)	
COc1ccc(CCNC(=O)CCC(=O)NC2CCCCC2)cc1OC	inactive	
COCCCNC(=S)NC(=O)c1ccccc1	12.6 µM (active)	
Oc1ccc2ccccc2c1N=Nc1nccs1	1.26 µM (active)	
S=c1[nH]nc(-c2ccco2)n1/N=C/c1ccc(Br)s1	11.2 µM (active)	
O=C(O)C1CCCN1S(=O)(=O)c1ccc(Br)cc1 (stereo unspecified)	inactive	
CCC(C)[C@H](NC(=O)N1CCn2c1nc1ccccc12)C(=O)NCc1ccc(OC)cc1 (stereo partly specified)	inactive	
Cc1ccc(C(=O)N(CC(=O)NC2CCCC2)c2ccc(F)cc2)s1	inactive	
O=C(CN1C(=O)C2C3CCC(C3)C2C1=O)Oc1ccc2ccccc2c1 (stereo unspecified)	inactive	
COc1cccc(C(=O)Nc2ccc(NC(=O)c3ccco3)cn2)c1	inactive	
CN(C)CCCNC(=S)N1CCN(c2nc(-c3ccccc3)cs2)CC1	inactive	
Cc1cc(SCc2c(F)cccc2Cl)nc(=O)[nH]1	inactive	
CC(C)CC(CCc1ccccc1)OS(N)(=O)=O (stereo unspecified)	inactive	
COc1ccccc1CC(=O)NCCc1c[nH]c2ccccc12	inactive	
CCC1=Nc2cc(C(=O)NCCN3CCCC3)ccc2Sc2ccc(C)cc21	inactive	
C=CCNC(=S)NNC(=O)c1ccc(Br)o1	2 µM (active)	
C=CCNC(=O)c1csc(-c2ccccc2)n1	inactive	
O=C(Nc1ccc(NC(=O)c2cccs2)cn1)c1ccco1	11.2 µM (active)	
CCCCc1nc2cc(C(=O)N3CCCCC3CCO)ccc2o1 (stereo unspecified)	inactive	

SMILES	Potency	activity change, negative = inhibition
CCCNC(=O)c1cnc(-c2ccccc2)nc1-c1ccccc1	inactive	
CCCCNC(=S)NNC(=O)c1cc(C)on1	10 µM (active)	
Cc1cc(N2CCCC2)n2nc(C)c(-c3ccccc3)c2n1	inactive	
COc1ccc(C/C(N)=N/OC(=O)c2ccco2)cc1OC	inactive	
Clc1ccc(-c2nnc(-c3ccccc3)nc2N2CCSCC2)cc1	inactive	
COc1ccc(-c2n[nH]c(C)c2-c2ccccc2OC)c(O)c1	8.91 µM (active)	
CCC(=O)c1ccc(OC(=O)/C=C/c2cc(OC)c(OC)c(OC)c2)cc1	inactive	
COc1ccccc1CNc1ccnc(-c2c(C)noc2C)n1	inactive	
NC(=O)Nc1ccccc1C(=O)NCCc1ccccc1	inactive	
Cc1cc2ccccc2n1CCC(=O)O	inactive	
CCOC(=O)c1c(-c2cccc(C)c2)csc1NC(=O)c1c(-c2ccccc2)noc1C	inactive	
COc1ccnc2c1c(=O)n(Cc1cccc(F)c1)c(=O)n2C	inactive	
COc1cc(OC)nc(S(C)(=O)=O)n1	inactive	
CCOC(=O)c1cnc(Nc2nc3ccccc3o2)nc1CSC(=S)N1CCCCC1	0.447 µM (active)	
COc1ccc(-c2c(-c3ccc(OC)cc3O)nc(C)nc2C(F)(F)F)cc1	inactive	
CCOc1cccc(-c2nnc(SCC(=O)NC3CC3)n2C)c1	inactive	
COc1cc(Cl)ccc1OCc1cc(C(=O)N(C)CCc2c(C)n[nH]c2C)no1	inactive	
O=C(NC1CCCC1)C(c1ccco1)N(C(=O)c1ccco1)c1ccc(F)cc1 (stereo unspecified)	inactive	
CC(=O)Nc1ccc(Oc2ccc3c(c2)C(=O)NC3=O)cc1	inactive	
